Assay results published in PMC7826789 (International Journal of Molecular Sciences, 2021).

test system: TYK2

Row | SMILES | Kinases covered
1 | CN(C)C/C=C/C(=O)Nc1ccc(C(=O)Nc2cccc(Nc3ncc(Cl)c(-c4c[nH]c5ccccc45)n3)c2)cc1 [THZ1] | TYK2
2 | Nc1ncnc2[nH]c(-c3ccccc3)nc12 [AH5015] | TYK2
3 | COc1ccc(-c2cc3c(N)ncnc3o2)cc1 [GW642138X] | TYK2

test system: YSK4

Row | SMILES | Kinases covered
4 | CC(C)N1CC(=O)N(C)c2cnc(Nc3cccc(S(=O)(=O)CCN4CCOCC4)c3)nc21 [BI00009348] | YSK4
5 | Cc1cc(NC(=O)c2cccc(NC(=O)/C=C/CN(C)C)c2)ccc1Nc1nccc(-c2cccnc2)n1 [JNK-IN-7] | YSK4
6 | CCCc1cc(N2CCCN(C)CC2)nc2sc3c(N)ncnc3c12 [BI00604564] | YSK4
7 | NC(=O)c1cccnc1COc1cc(-c2ccc(N3CCOCC3)nc2)cc2ncccc12 [BI01125081] | YSK4
8 | COc1cc2c(cc1OC)C(=C(Nc1ccccc1)c1cccc(CN)c1)C(=O)N2 [BIBF0846CL] | YSK4
